ERa coact inh – ER-alpha (human) coactivator binding inhibition. inhibition, % at 25.6 µM. hit rate 1.7% among 86,000. P03372. TR-FRET ER-alpha LBD / SRC-1 peptide, estradiol-bound. AID 629; in the data active means inhibition above about 50%
Target sequence (P03372 whole entry, looked up, the tested form may be a part): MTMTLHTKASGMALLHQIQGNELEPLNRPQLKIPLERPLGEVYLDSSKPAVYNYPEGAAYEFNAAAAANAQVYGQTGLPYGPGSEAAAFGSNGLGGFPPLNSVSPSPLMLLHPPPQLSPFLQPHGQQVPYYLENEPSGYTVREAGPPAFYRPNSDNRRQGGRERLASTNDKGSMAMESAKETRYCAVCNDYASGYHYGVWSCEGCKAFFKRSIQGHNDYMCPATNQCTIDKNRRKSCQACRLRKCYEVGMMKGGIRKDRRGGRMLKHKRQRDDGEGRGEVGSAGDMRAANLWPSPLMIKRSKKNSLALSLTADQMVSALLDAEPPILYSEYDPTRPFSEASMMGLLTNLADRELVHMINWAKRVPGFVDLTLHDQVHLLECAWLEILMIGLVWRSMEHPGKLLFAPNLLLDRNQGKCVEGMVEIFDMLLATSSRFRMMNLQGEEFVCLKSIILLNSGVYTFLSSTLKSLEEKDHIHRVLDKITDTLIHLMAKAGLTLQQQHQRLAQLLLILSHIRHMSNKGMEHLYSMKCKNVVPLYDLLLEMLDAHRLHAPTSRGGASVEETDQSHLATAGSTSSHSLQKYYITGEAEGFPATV
MRP reversal – MRP-mediated drug resistance reversal. H69AR cells + 2 uM doxorubicin, CellTiter-Glo, 72 h. differential viability (reversal), % at 10 µM. hit rate 0.04% among 85,000;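 active means viability drop by adding the cancer drug above about 55%, with treated viability meeting a 40% cutoff, limit read from the data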;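 further: larger differential means the compound sensitizes cells more to doxorubicin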
ERa coact pot – ER-alpha (human) coactivator binding potentiation; P03372; hit rate 1.3% among 86,000; coactivator binding (% of control), % at 25.6 µM; TR-FRET ERalpha-LBD/SRC-Cy5 coactivator binding, 2 h; 100 = basal binding, no effect; in the data active means activity above about 200%;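 further: binding measured in presence of low estradiol as agonist stimulus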
ERb coact inh – blocks coactivator binding to human estrogen receptor beta | Q92731 | inhibition, % at 25.6 µM | AID 633 | TR-FRET ER-beta LBD / SRC1-Cy5 peptide binding; receptor agonist-loaded with 1 µM estradiol | hit rate 1.3% among 86,000;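 active means compounds whose percent inhibition of the receptor-coactivator binding signal exceeds about 50% in the single-dose screen, limit read from the data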
MRP-1 activ – activates MRP-1. viability increase, % at 10 µM. hit rate 0.61% among 140,000. AID 799. H69AR cells + doxorubicin, viability rescue, CellTiter-Glo;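 active means viability gain under doxorubicin at or above a set limit, the compound median plus 3 SD, cut at about 4.7% in these data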;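 further: MRP-1 overexpressing cells given doxorubicin 25 µM after compound pretreatment; 18-22 h compound pretreatment then 72 h with doxorubicin before readout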
A number is an active result; - = inactive; . = no result shown; [ ] = dose if it differs, or a comment. Hits are enriched below; roughly 2.7% of the tested compounds scored in any of these assays.

SMILES | ERa coact inh | MRP reversal | ERa coact pot | ERb coact inh | MRP-1 activ
CC1(C)O[C@@H]2C[C@H]3[C@@H]4C[C@H](F)C5=CC(=O)CC[C@]5(C)[C@H]4[C@@H](O)C[C@]3(C)[C@]2(C(=O)CO)O1 | - | - | - | - | 5.2
C=CCc1c(C)nc(-c2ccccc2)nc1Nc1ccc(O)cc1 | . | . | . | . | -
O=C1c2ccccc2C(=O)N1CCn1nc(Cl)nc1Cl | - | - | - | 59[fluorescence artefact?] | -
O=C1SC(SC(=Nc2ccccc2)Nc2ccccc2)C(=O)N1c1ccccc1 (centres undefined) | . | . | . | . | -
COc1cc(OC)c(-c2nn3c(-c4ccco4)nnc3s2)cc1OC | - | - | - | - | -
CC1CCN(S(=O)(=O)c2ccc(NC(=O)Cc3cccs3)cc2)CC1 | 74.2 | - | - | 61.9 | -
COc1ccc(-c2oc(/N=C/N3CCOCC3)c(C#N)c2-c2ccc(OC)cc2)cc1 | - | - | - | - | -
Cc1c(Br)c([N+](=O)[O-])nn1C(C)C(=O)N1CCCc2ccccc21 (centres undefined) | . | . | . | . | -
CNC(=S)N1N=C(c2ccc(Br)cc2)CC1c1ccc(Br)cc1 (centres undefined) | . | . | . | . | -
O=C(COC(=O)c1cccc(S(=O)(=O)N2CCc3ccccc3C2)c1)NCc1ccco1 | 64.9 | - | - | 53.0 | -
Nc1nc(NCc2ccco2)nc(N2CCCCC2)c1[N+](=O)[O-] | . | . | . | . | -
Cc1nc(N2CCN(Cc3ccc4c(c3)OCO4)CC2)nc2c1C(=O)CC(c1ccco1)C2 (centres undefined) | - | . | - | - | -
CN=c1scc(C)n1/N=C/c1ccc(O)c(O)c1O | 97[fluorescence artefact?] | - | - | 100[fluorescence artefact?] | 12
O=C(COC(=O)c1cc(S(=O)(=O)N2CCc3ccccc3C2)ccc1Cl)NCc1ccco1 | - | - | - | - | -
COCCNC(=O)C(c1ccc(C)o1)N(Cc1ccco1)C(=O)c1snc(C(N)=O)c1N (centres undefined) | - | - | - | - | -
CSc1nc(-c2ccco2)cc(-c2ccccc2)c1C#N | - | - | - | - | -
O=C(Cc1ccc(Cl)cc1)NC(=S)Nc1ccccc1N1CCOCC1 | . | . | . | . | -
O=C(c1sc2ccccc2c1Cl)N(Cc1cccs1)C1CCS(=O)(=O)C1 (centres undefined) | 58[fluorescence artefact?] | - | - | - | -
O=C(CSc1nnc2scc(-c3ccccc3)n12)Nc1nsc(-c2ccccc2)n1 | - | - | 218.5[fluorescence artefact?] | - | -
CC1CCN(S(=O)(=O)c2ccc(NC(=O)Cn3nnc(-c4ccccc4)n3)cc2)CC1 | 93.7[fluorescence artefact?] | - | - | 76.0[fluorescence artefact?] | -
Cc1sc(-c2ccncc2)nc1OC(=O)c1cc(Cl)cc(Cl)c1 | - | - | 224 | - | -
Cc1ccc(NC(=O)c2ccc3c(c2)N(CC(=O)N2CCCCC2)C(=O)C(C)(C)O3)cc1 | - | - | - | - | -
Cc1ccc(Nc2nc(N)nc(CSc3nncn3C)n2)cc1 | - | - | - | - | -
Cn1c2ccccc2c(=O)c2c(=O)n(C3CCCCC3)c(-c3cccs3)nc21 | - | - | 436.3[fluorescence artefact?] | - | -
CCOC(=O)c1ccc(NC(=O)COc2cc(=O)n(CC)c3ccccc23)cc1 | - | - | 890.2[fluorescence artefact?] | - | -
SMILES | ERa coact inh | MRP reversal | ERa coact pot | ERb coact inh | MRP-1 activ
CCCCNC(=O)COc1ccccc1C(=O)c1cc(C#N)c(=O)n(CCOC)c1 | . | . | . | . | -
CC(C)CC(c1nnnn1Cc1ccccc1)N1CCC(C(N)=O)CC1 (centres undefined) | - | - | 210[fluorescence artefact?] | - | -
CCOc1ccc(/C=c2\sc3nc(-c4ccco4)nn3c2=O)cc1OCC | 55.4 | - | - | - | -
CN(CC(=O)Nc1sccc1C#N)C1CCCCC1 | 79[fluorescence artefact?] | - | - | 60[fluorescence artefact?] | -
Cc1ccc(/C=N/NC(=O)CSCc2ccc(Cl)cc2)cc1 | . | . | . | . | 6.3
COc1cccc2c(=O)cc(C)n(CC(=O)Nc3cccc(C)c3)c12 | . | . | . | . | -
Cc1cccc2cc(C(c3nnnn3C(C)(C)C)N(Cc3ccco3)CC3CCCO3)c(=O)[nH]c12 (centres undefined) | 57.3 | - | - | 66.1[fluorescence artefact?] | -
O=C(CCCn1c(=S)[nH]c2ccccc2c1=O)N1CCN(c2cccc(Cl)c2)CC1 | 92 | - | - | 54[fluorescence artefact?] | -
CC(C)CCNC(=O)COc1ccc2c3c(c(=O)oc2c1)CCC3 | - | - | 352.1 | - | -
COc1ccc(COc2ccccc2C(=O)NCc2ccccc2)cc1F | . | . | . | . | -
O=C(NCc1ccco1)c1csc2c1CCCCC2 | - | - | - | - | -
CCCCC(=O)/C=C/n1c(=S)oc2ccccc21 | . | . | . | . | -
COc1ccc(S(=O)(=O)Nc2nc3ccccc3nc2NCc2ccc3c(c2)OCO3)cc1 | . | . | . | . | -
CCNC(=O)C(=O)NCC1OCCCN1S(=O)(=O)c1cccs1 (centres undefined) | . | . | . | . | -
COc1cccc(NC(=O)CSc2ncnc3c2oc2ccccc23)c1 | 64[fluorescence artefact?] | - | 373[fluorescence artefact?] | 57[fluorescence artefact?] | -
O=S(=O)(c1ccc(N2CCN(S(=O)(=O)c3ccc4c(c3)OCCO4)CC2)nc1)N1CCCC1 | - | - | 275[fluorescence artefact?] | - | -
c1ccc(-c2cn3c(n2)-c2ccccc2C3)cc1 | . | . | . | . | -
Cn1c(SCc2cc(=O)n3cc(Br)ccc3n2)nnc1C1COc2ccccc2O1 (centres undefined) | 68.2 | - | - | - | -
O=C(COC(=O)c1cc(-c2cccs2)nc2ccccc12)NCc1ccco1 | 65.2[fluorescence artefact?] | - | - | - | -
O=C(CCc1ccccc1)Nc1nnc(-c2cccs2)o1 | - | - | - | 69.9 | -
Cc1cc(C)cc(-c2nnc(SCC(=O)c3ccc4c(c3)OCCO4)o2)c1 | - | - | 221[fluorescence artefact?] | - | -
Cc1ccc(S(=O)(=O)c2nc(S(C)(=O)=O)sc2NCC2CCCO2)cc1 (centres undefined) | - | - | 610.5 | - | -
COc1cccc(-c2csc3nnc(SCC(=O)c4ccc(NC(C)=O)cc4)n23)c1 | - | - | 223.7 | - | -
COc1ccc2c(c1)c(=O)oc1cc(OCC(=O)NC3CCCCC3)ccc12 | 71.2 | - | - | 72.3 | -
Cc1cc2n(n1)C(c1ccccc1)CC(c1ccc(Br)cc1)=N2 (centres undefined) | . | . | . | . | 5.5
SMILES | ERa coact inh | MRP reversal | ERa coact pot | ERb coact inh | MRP-1 activ
Cc1cc(C)nc(/N=C(\N)Nc2ccc(F)c([N+](=O)[O-])c2)n1 | . | . | . | . | -
O=C(/C=C/c1ccc([N+](=O)[O-])cc1)N1CCN(c2ccccc2F)CC1 | . | . | . | . | 35
CCCSc1nc2c(cnn2-c2ccc(F)cc2)c(=O)[nH]1 | . | . | . | . | -
Cn1c2ccccc2c(=O)c2c(=O)n(C3CCCCCC3)c(C3CCCCC3)nc21 | . | . | . | . | -
COc1ccc(C(CC(=O)c2ccc(C)cc2)C(C#N)C#N)cc1OC (centres undefined) | . | . | . | . | -
CCCCn1c(CN2C(=O)c3ccccc3C2=O)nc2ccccc2c1=O | 58[fluorescence artefact?] | - | - | 51[fluorescence artefact?] | -
COCCN(Cc1ccccc1)P(=O)(O)c1ccccc1OCC(=O)O | - | - | 262[fluorescence artefact?] | - | -
CCOc1ccc(NCc2nnc(SCC(=O)Nc3nc(-c4ccccc4)cs3)n2-c2ccccc2)cc1 | . | . | . | . | -
COc1cccc(NC(=O)CSc2nc3c(oc4ccccc43)c(=O)[nH]2)c1 | . | . | . | . | -
CCCSc1nc2c(cnn2-c2ccc(C)c(C)c2)c(=O)[nH]1 | 50.1[fluorescence artefact?] | - | 244.1[fluorescence artefact?] | 53.9[fluorescence artefact?] | -
Cc1cc2n(c(=O)c1C#N)CCCN2c1ccccc1 | - | - | - | - | -
Cc1ccc(SCC(=O)Nc2ccc(-c3nnc(-c4ccco4)o3)cc2)cc1 | . | . | . | . | -
Cc1cccc(-c2cc3nc(-c4ccccc4)cc(N4CCC5(CC4)OCCO5)n3n2)c1 | - | - | - | - | -
O=C(Nc1cccc(-c2nc3ccccc3[nH]2)c1)c1cccc(NC(=O)c2ccco2)c1 | 70.0[fluorescence artefact?] | - | - | 68.5[fluorescence artefact?] | -
O=C(NCc1cccnc1)c1cn(CCc2ccccc2)nn1 | - | - | - | - | -
O=c1c2cc(N3CCOCC3)ccc2[nH]c(=S)n1CCCN1CCCCCC1 | 74.7[fluorescence artefact?] | - | - | - | -
CCc1ccc(OCC(=O)Nc2ccc(-c3nc4ccccc4o3)c(O)c2)cc1 | 80[fluorescence artefact?] | - | - | 70[fluorescence artefact?] | -
CCOC(=O)c1c(C)n(-c2ccc(C)cc2)c2c(C(C(C)=O)C(=O)O)c(Br)c(O)c(O)c12 (centres undefined) | . | . | . | . | -

Source: PubChem (several laboratories)
